Several values for one entry are separate records, joined by “and”; a condition that tells them apart may be missing. Equal values may be shown once. Activity calls are given as the source filed them. Unless noted, no stated cut-off is given here; in the data, active means inhibition above about 80%; inactive means the rest.
Tests used:
[1] = growth inhibition, single agents and combos, CRL2098, cell-based, BGB or cisplatin IC20 combos, synergistic combos for chromothripsis tumors (AID 1671454); conditions: CRL2098 osteosarcoma cells, drug combinations, stronger effect = higher value;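 further: cells exposed for 96 h before readout; 0% = vehicle DMSO and 100% = killing by high DMSO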
[2] = growth inhibition, single agents and combos, HD-MB03, cell-based, BGB or cisplatin IC20 combos, synergistic combos for chromothripsis tumors (AID 1671455; in the data active means inhibition above about 83%;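 further: 0% = vehicle DMSO and 100% = high DMSO as cytotoxic control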); conditions: HD-MB03 medulloblastoma cells, stronger effect = higher value
[3] = growth inhibition, single agents and combos, UWB1.289, cell-based, BGB or cisplatin combos, synergistic combos for chromothripsis tumors (AID 1671456); conditions: UWB1.289 ovarian carcinoma cells, stronger effect = higher value;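 further: cells exposed to compound for four days; 0% = vehicle DMSO and 100% = killing by high DMSO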
[4] = growth inhibition, single agents and combos, LFS_MB_2R, cell-based, cisplatin combos, synergistic combos for chromothripsis tumors (AID 1671457); conditions: LFS_MB_2R medulloblastoma cells, stronger effect = higher value;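 further: cells exposed to compound for four days before readout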
[5] = growth inhibition, MDA-MB-436, cell-based, BGB or cisplatin combos, synergistic combos for chromothripsis tumors (AID 1671458; call rule not given here;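 further: cells exposed for 96 hours; 0% = vehicle DMSO and 100% = killing by high DMSO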); conditions: MDA-MB-436 breast carcinoma growth inhibition, drug combinations, stronger effect = higher value
[6] = UWB1.289_BRCA1 ovarian cancer growth, cell-based, BGB or cisplatin combinations (AID 1671459); conditions: UWB1.289 BRCA1 ovarian carcinoma, drug combinations, stronger effect = higher value
[7] = drug combination toxicity in non-malignant astrocytes – cell-based, BGB or cisplatin IC20 combos, cytotoxicity control for chromothriptic childhood tumor combination screen (AID 1671460); conditions: Human astrocytes, viability inhibition, drug combinations, at 0.5 µM, stronger effect = higher value;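 further: cells exposed to compounds for 96 hours before viability readout; 0% = vehicle and 100% = killing control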
[8] = BT084 cell growth, single and combined drugs, ICGC_MB145, cisplatin and BGB IC40 combos (AID 1671461); conditions: BT084 medulloblastoma cells, drug combinations, stronger effect = higher value;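 further: cells exposed to drugs for 96 hours; 0% = vehicle DMSO and 100% = high DMSO full killing control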
[9] = RCMB18 cell growth, single agent and combined, cisplatin and BGB IC40 combos (AID 1671462); conditions: RCMB18 medulloblastoma cells, stronger effect = higher value;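 further: cells exposed to compound for four days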
[10] = CRL1545 cell growth, single agent and combined, cisplatin and BGB IC20 combos (AID 1671464); conditions: CRL1545 osteosarcoma cells, stronger effect = higher value;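 further: cells exposed to compound for 96 hours before readout; 0% = vehicle DMSO and 100% = high DMSO killing control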
[11] = measured here: combination with cisplatin, at 0.5 µM

## CN(C)CC(=O)Nc1ccc2[nH]c(=O)c3ccccc3c2c1
[1]; measured here: combination with BGB at IC20, at 0.5 µM
  inhibition: -71.3% and -23.5% and -26.5%
[1]; measured here: combination with cisplatin at IC20, at 0.5 µM
  inhibition: -19% and -5.62% and -82%
[2]; at 0.5 µM
  inhibition: -0.31% (inactive) and -9.88% (inactive) and -18.4% (inactive)
[2]; measured here: combo with BGB at IC20, at 0.5 µM
  inhibition: 0.82% and -0.47% and -22%
[2]; measured here: combo with cisplatin at IC20, at 0.5 µM
  inhibition: -8.4% and -20.4% and -29.9%
[3]; at 0.5 µM
  inhibition: 3.12% (inactive) and 0.71% (inactive) and -1.11% (inactive)
[3]; measured here: inhibition with BGB combination, at 0.05 µM
  inhibition: -1.46% and -11.5% and -12.3%
[3]; measured here: inhibition with cisplatin combination, at 0.05 µM
  inhibition: -5.87% and -5.94% and -12.4%
[4]; at 0.5 µM
  inhibition: -1.17% (inactive) and -17.8% (inactive) and -26.4% (inactive)
[4]; [11]
  inhibition: -1.41% and -14.7% and -24.5%
[4]; measured here: combination with cisplatin, at 5 µM
  inhibition: -64% and -69.6% and -24.6%
[5]; at 0.5 µM
  inhibition: -4.41% (inactive) and -15.5% (inactive) and -5.43% (inactive)
[5]; measured here: BGB combination, at 0.5 µM
  inhibition: -3.67% and -13.7% and -14%
[5]; measured here: BGB combination, at 5 µM
  inhibition: -15.9% and -32.7% and -34.6%
[5]; measured here: cisplatin combination, at 0.5 µM
  inhibition: -8.29% and -33% and -6.83%
[5]; measured here: cisplatin combination, at 5 µM
  inhibition: -17.2% and -39.2% and -6.55%
[6]; BGB combination, concentration series, at 5 µM
  inhibition: -7.67% and -9.61% and 17%
[6]; at 0.5 µM
  inhibition: 1.59% (inactive) and -0.05% (inactive) and -1.7% (inactive)
[6]; cisplatin combination, concentration series, at 5 µM
  inhibition: 16.4% and 6.78% and -0.772%
[7]
  inhibition: 0.7% (inactive) and -7.07% (inactive) and 10.3% (inactive)
[7]; measured here: combo with BGB IC20
  inhibition: -4.06% and -11% and -10.6%
[7]; measured here: combo with cisplatin IC20
  inhibition: 6.3% and -10.6% and 20.9%
[8]; at 0.5 µM
  inhibition: -5% (inactive) and -17.7% (inactive) and -25% (inactive)
[8]; cisplatin combination, at 0.5 µM
  inhibition: -11% and 0.828% and -68.7%
[8]; cisplatin combination, at 5 µM
  inhibition: -4.17% and -13.1% and -46%
[8]; measured here: BGB IC40 combination 0.05 uM, at 0.05 µM
  inhibition: 25% and 2.93% and -19.8%
[8]; single agent, at 5 µM
  inhibition: -11.5% and -8.61% and -15%
[9]; at 0.5 µM
  inhibition: -10.8% (inactive) and -26% (inactive) and -30.1% (inactive)
[9]; cisplatin combo, at 5 µM
  inhibition: -47.6% and -22.2% and -34.1%
[9]; measured here: BGB IC40 combination, at 0.05 µM
  inhibition: 1.7% and -24.6% and -7.83%
[9]; [11]
  inhibition: -0.146% and -31.4% and -63.1%
[9]; single agent, at 5 µM
  inhibition: -17.1% and -32.1% and -45.8%
[10]; at 0.5 µM
  inhibition: -19.1% (inactive) and 4.9% (inactive) and -4.49% (inactive)
[10]; measured here: with BGB IC20 combination, at 0.5 µM
  inhibition: -45.9% and 5.19% and -19.6%
[10]; measured here: with cisplatin IC20 combination, at 0.5 µM
  inhibition: -8.03% and 2.6% and 1.49%
[10]; single agent, at 0.05 µM
  inhibition: 18.8% and -30.7% and 29.1%
[10]; single agent, at 5 µM
  inhibition: -20.3% and -21.7% and -53.8%
